{
  "source": "PubChem BioAssay (NCATS)",
  "note": "Inconclusive results are not listed. Active and inactive are the calls of the source. Calls follow the shape of the dose curve; as a rule, active = well fitted cell-killing curve with a large enough effect; inconclusive = small, poorly fitted or top-dose-only effect; inactive = no such curve, though single readings can be large or run the other way. % is scaled to controls: 0 for no effect and ±100 for the full control effect; potency is read from the fitted curve at half-maximal effect.",
  "data": [
    {"test": "qHTS of pediatric cancer cell lines to identify multiple opportunities for drug repurposing: Primary screen for Saos-2 cells (AID 1347097); also: nearly all actives have a fitted effect of over 40% in size", "conditions": "Saos-2 viability, CellTiter-Glo ATP luminescence, 48 h; series mostly up to 46 µM; activity change, negative = cytotoxic: at the top concentration", "source_text": "Drug repurposing or repositioning has been offered as a strategy for drug development in oncology programs. This approach has special potential for childhood cancers and other rare or orphan diseases, where the expected return on new drug development has been a disincentive to pharmaceuticals. […] In this project we exploit the poly-pharmacology of drugs to discover new indications via phenotypic screening of a panel of 19 well-characterized cell lines derived from solid tumors seen in children and adolescents. The goal is to identify approved drugs with previously unrecognized anticancer properties that has the potential to reveal new mechanisms and biological processes involved in carcinogenesis or drug resistance. We employed a titration-based paradigm (quantitative high-throughput screening or qHTS), where all compounds were tested at multiple concentrations for their effect on cell viability. Concentration-response curves (CRCs) were derived directly from the primary screen, and both potency and efficacy values were used to identify compounds with robust bioactivity profiles. We screened the NIH Chemical Genomics Center (NCGC) Pharmaceutical Collection (NPC) and Mechanism Interrogation Plate (MIPE) small molecule collections of approved and investigational compounds against these cell lines; and measured metabolically active cells after 48 hours of compound treatment as a proxy for cell viability. […] Assay Submitter: Nathalia J. Martinez, National Center for Advancing Translational Sciences, National Institutes of Health, Rockville, MD, USA; email: natalia.martinez@nih.gov Shen, M et al. Quantitative high-throughput phenotypic screening of pediatric cancer cell lines identifies multiple opportunities for drug repurposing. Oncotarget 2017 Dec 19;9(4):4758-4772. PMID 29435139.\nThe cells were obtained from University of North Carolina (UNC), Pediatric Preclinical Testing Program (PPT), and Coriell Institute (CI). qHTS cell viability assay: Cells were assayed in growth media at a density of 500-1,000 cells/well. Five microliters of cells were dispensed into 1,536-well, white, solid-bottom, TC-treated plates (Greiner Bio One) using a multidrop dispenser and incubated at 37 degrees C, 5% CO2, under a humidified atmosphere for 5 hours. Twenty-three nanoliters of compounds and controls (neutral control DMSO or positive control bortezomib at final concentration of 2.3 µM) were subsequently transferred by Kalypsys pintool. For primary screens, the MIPE collection was tested at 11-point dilutions (final concentrations range from 0.78 nM to 46 µM) and the NPC collection at 8-point dilutions (final concentrations range from 0.59 nM to 46 µM). Compounds tested in follow-up screens were assayed at 11-point dilutions. Cells were incubated for 48 hours, followed by addition of 3 µL of CellTiter-Glo (Promega). After a 15 min incubation at room temperature, samples were analyzed for luminescence intensity using a ViewLux High-throughput CCD imager equipped with clear filters.", "values": [
      {"smiles": "CNCCC(Oc1ccccc1OC)c1ccccc1", "note": "(stereo not given)", "activity change, negative = cytotoxic": "-5.74% (inactive)"},
      {"smiles": "CCN(CC)CCNC(=O)c1cc(S(C)(=O)=O)ccc1OC", "activity change, negative = cytotoxic": "-11.1% (inactive)"},
      {"smiles": "C[N+](C)(C)CCOC(N)=O", "activity change, negative = cytotoxic": "-9.43% (inactive)"},
      {"smiles": "C[N+](C)(C)CCCCCCCCCC[N+](C)(C)C", "activity change, negative = cytotoxic": "28.9% (inactive)"},
      {"smiles": "O=C(O)CN(CCOCCOCCN(CC(=O)O)CC(=O)O)CC(=O)O", "activity change, negative = cytotoxic": "-2.21% [at 0.597 µM] (inactive)"},
      {"smiles": "CCn1nc(C(=O)O)c(=O)c2cc3c(cc21)OCO3", "activity change, negative = cytotoxic": "-4.89% (inactive)"},
      {"smiles": "c1ccc2c(c1)CCCC2C1=NCCN1", "note": "(stereo not given)", "activity change, negative = cytotoxic": "0.133% (inactive)"},
      {"smiles": "CC(=O)OCC1=C(C(=O)O)N2C(=O)[C@@H](NC(=O)Cc3cccs3)[C@H]2SC1", "activity change, negative = cytotoxic": "24.1% (inactive)"},
      {"smiles": "CNCCCN1c2ccccc2CCc2ccccc21", "activity change, negative = cytotoxic": "-29.8% (inactive)"},
      {"smiles": "COc1ccc(CN(CCN(C)C)c2ccccn2)cc1", "activity change, negative = cytotoxic": "11.5% (inactive)"},
      {"smiles": "COc1cc(C(=O)OCCCN2CCCN(CCCOC(=O)c3cc(OC)c(OC)c(OC)c3)CC2)cc(OC)c1OC", "activity change, negative = cytotoxic": "-19.6% (inactive)"},
      {"smiles": "CCCCCN(CCCCC)C(=O)C(CCC(=O)O)NC(=O)c1ccc(Cl)c(Cl)c1", "note": "(stereo not given)", "activity change, negative = cytotoxic": "0.715% (inactive)"},
      {"smiles": "CCc1cccc(N(C)C(N)=Nc2cccc3ccccc23)c1", "Potency": "18.8 µM (active)"},
      {"smiles": "Cc1nc2c([nH]1)c(=O)n(C)c(=O)n2Cc1ccco1", "activity change, negative = cytotoxic": "-19.5% (inactive)"},
      {"smiles": "Cc1ccc(/C(=C\\CN2CCCC2)c2ccccn2)cc1", "activity change, negative = cytotoxic": "-8.1% (inactive)"},
      {"smiles": "NC(=O)c1ncn([C@@H]2O[C@H](CO)[C@@H](O)[C@H]2O)c1O", "activity change, negative = cytotoxic": "-20.8% (inactive)"},
      {"smiles": "CC(C)COCC(CN(Cc1ccccc1)c1ccccc1)N1CCCC1", "note": "(stereo not given)", "Potency": "26.6 µM (active)"},
      {"smiles": "CCCC(C(=O)OCCN(CC)CC)(c1ccccc1)c1ccccc1", "Potency": "26.6 µM (active)"},
      {"smiles": "C[N+](C)(C)CCOC(=O)CCC(=O)OCC[N+](C)(C)C", "activity change, negative = cytotoxic": "21.1% (inactive)"},
      {"smiles": "Cc1cccc(C)c1NC(=O)C(C)N", "note": "(stereo not given)", "activity change, negative = cytotoxic": "-2.32% (inactive)"},
      {"smiles": "CCCCOCCOCCOCc1cc2c(cc1CCC)OCO2", "activity change, negative = cytotoxic": "-24.5% [at 92.7 µM] (inactive)"},
      {"smiles": "CN(C)CC[C@@H](c1ccc(Br)cc1)c1ccccn1", "activity change, negative = cytotoxic": "19.8% (inactive)"},
      {"smiles": "CCNC(=O)N1CCN(CCCC(c2ccc(F)cc2)c2ccc(F)cc2)CC1", "activity change, negative = cytotoxic": "2.91% (inactive)"},
      {"smiles": "CN(C)CCN(Cc1cccs1)c1ccccn1", "activity change, negative = cytotoxic": "26.6% (inactive)"},
      {"smiles": "CN1C(=O)CC[C@H]1c1cccnc1", "activity change, negative = cytotoxic": "0.814% (inactive)"},
      {"smiles": "CO[C@@]1(NC(=O)CSCC#N)C(=O)N2C(C(=O)O)=C(CSc3nnnn3C)CS[C@@H]21", "activity change, negative = cytotoxic": "-7.74% (inactive)"},
      {"smiles": "O=C(O)CN(CCN(CC(=O)O)CC(=O)O)CCN(CC(=O)O)CC(=O)O", "activity change, negative = cytotoxic": "-1.68% [at 16.1 µM] (inactive)"},
      {"smiles": "COCCc1ccc(OCC(O)CNC(C)C)cc1", "note": "(stereo not given)", "activity change, negative = cytotoxic": "-12.5% (inactive)"},
      {"smiles": "CCCCNc1c(C(=O)OCC)c(C)nc2c1cnn2CC", "Potency": "26.6 µM (active)"},
      {"smiles": "CC(C)(C)NCC(O)c1cc(O)cc(O)c1", "note": "(stereo not given)", "activity change, negative = cytotoxic": "-19.2% (inactive)"},
      {"smiles": "COC(=O)C1=C(C)NC(C)=C(C(=O)OCCN(C)Cc2ccccc2)C1c1cccc([N+](=O)[O-])c1", "note": "(stereo not given)", "Potency": "29.9 µM (active)"},
      {"smiles": "CCCN1C[C@H](CSC)C[C@@H]2c3cccc4[nH]cc(c34)C[C@H]21", "activity change, negative = cytotoxic": "-2.15% (inactive)"},
      {"smiles": "O=C(CCNNC(=O)c1ccncc1)NCc1ccccc1", "activity change, negative = cytotoxic": "-8.37% (inactive)"},
      {"smiles": "CN(C)[C@@H]1C(=O)C(C(N)=O)=C(O)[C@@]2(O)C(=O)C3=C(O)c4c(O)ccc(Cl)c4[C@@H](O)[C@H]3C[C@@H]12", "activity change, negative = cytotoxic": "40.4% (inactive)"},
      {"smiles": "CCCOc1ccccc1-c1nc2n[nH]nc2c(=O)[nH]1", "activity change, negative = cytotoxic": "-13.8% (inactive)"},
      {"smiles": "CN/C(=C\\[N+](=O)[O-])NCCSCc1ccc(CN(C)C)o1", "activity change, negative = cytotoxic": "1.96% (inactive)"},
      {"smiles": "CCCCNc1ccc(C(=O)OCCN(C)C)cc1", "activity change, negative = cytotoxic": "8.25% (inactive)"},
      {"smiles": "CC(C)NCC(O)c1cc(O)cc(O)c1", "note": "(stereo not given)", "activity change, negative = cytotoxic": "-15.5% (inactive)"},
      {"smiles": "CCN(CC)CC(=O)Nc1c(C)cccc1C", "activity change, negative = cytotoxic": "-14.5% (inactive)"},
      {"smiles": "CCN(CC)CCCN(c1ccccc1)C1Cc2ccccc2C1", "activity change, negative = cytotoxic": "-15.6% (inactive)"}
    ]}
  ]
}
